PubChem BioAssay AID372 (MTDP, 2006)
Screen size: about 100,000 compounds; about 770 (0.77%) were called active. No stated cut-off is given here; in the data, active means inhibition above about 50%; inactive means the rest. The full list was thinned out, with actives kept by preference.

target: Gag-Pol polyprotein (Human immunodeficiency virus type 1 group M subtype B (isolate HXB2)) (UniProt P04585); assay: RNase H inhibition, HIV 1 Gag Pol polyprotein, FRET biochemical assay, screening (AID 372); conditions: HIV-1 RT RNase H, FRET RNA/DNA substrate fluorescence; at 10 µM; hits give high values

| SMILES | inhibition |
| --- | --- |
| S=C(NCCc1c[nH]c2ccccc12)Nc1ccc(Cl)c(Cl)c1 | 49% (inactive) |
| Cc1csc(N/N=C/c2c(F)cccc2Cl)n1 | 18% (inactive) |
| O=C1C(Cl)=CC(=NS(=O)(=O)c2ccc(Cl)cc2)C=C1Cl | 28% (inactive) |
| COc1cc(/C=N/NC(=O)COc2ccc(Cl)cc2Br)cc(Br)c1O | 24% (inactive) |
| O=C(N/N=C/c1c[nH]c2ccccc12)c1cc(O)cc(O)c1 | 8% (inactive) |
| Cc1ccccc1C(=O)Nc1sc2c(c1C(=O)Nc1cccc3ccccc13)CCC2 | 13% (inactive) |
| COc1cc(C=O)ccc1OCCCOc1ccc([N+](=O)[O-])cc1Cl | 29% (inactive) |
| COc1ccc2ccccc2c1/C=C1/SC(NC(C)=O)=NC1=O | 52% (active) |
| Cc1ccc2oc(-c3cccc(NC(=O)c4cccc([N+](=O)[O-])c4)c3)nc2c1 | 0% (inactive) |
| O=C(CCN1C(=O)/C(=C/c2ccc(Cl)cc2)SC1=S)Nc1nccs1 | 10% (inactive) |
| O=C(N=NC(=O)c1ccccc1O)c1ccc(-n2c(O)c3ccccc3c2O)cc1 | 8% (inactive) |
| Br/C(=C\c1ccccc1)C1Nc2cccc3cccc(c23)N1 | 21% (inactive) |
| Cc1ccc(N=C2NC(=O)/C(=C/c3ccccc3)S2)cc1 | 9% (inactive) |
| O/N=C1\CCCc2c1nc(-c1ccc(F)cc1)n2O | 0% (inactive) |
| CCN1C(=O)/C(=C2\SC(=S)N(c3ccccc3)C2=O)c2ccccc21 | 4% (inactive) |
| COc1ccc(C(=O)Nc2ccc3nn(-c4ccc(F)cc4)nc3c2)cc1 | 0% (inactive) |
| COC(=O)C1=C(C)N(C)C(=O)/C1=C\c1ccco1 | 11% (inactive) |
| CCOc1ccc(C(=O)Nc2ccc([N+](=O)[O-])cc2OC)cc1Cl | 14% (inactive) |
| CC1CC(N(C(=O)c2ccc(Cl)cc2)c2ccccc2)c2ccccc2N1 (stereo not drawn) | 10% (inactive) |
| CCn1c2ccccc2c2cc(C=Nc3ccc(C)c(F)c3)ccc21 | 0% (inactive) |
| O=C(Nc1ccc(-c2nc3cc(Cl)cc(Cl)c3o2)cc1)c1ccc2c(c1)OCCO2 | 58% (active) |

| SMILES | inhibition |
| --- | --- |
| c1ccc(-c2onc3ccc(Oc4ccc5noc(-c6ccccc6)c5c4)cc23)cc1 | 19% (inactive) |
| COc1ccc2c(c1)-c1c(ssc1=S)C(C)(C)N2C(=O)CN1C(=O)c2ccccc2C1=O | 0% (inactive) |
| CC1=NN(c2nc(-c3ccc(F)cc3)cs2)C(=O)/C1=C\c1ccc2c(c1)OCO2 | 58% (active) |
| N/C(=C\C(=O)c1ccccc1O)C(F)(F)F | 8% (inactive) |
| CCOc1ccc(C(=O)NC(=S)Nc2ccc3oc(-c4cccc(F)c4)nc3c2)cc1[N+](=O)[O-] | 58% (active) |
| CCc1ccccc1NC(=O)CSCc1ccccc1Cl | 20% (inactive) |
| N#C/C(=C/c1cccc(Cl)c1)C(=O)Nc1cccc(Br)c1 | 12% (inactive) |
| Cc1ccc(P(=O)(c2ccc(C)cc2)C(C)(C)O)cc1 | 0% (inactive) |
| NNC(=O)COc1ccccc1-c1ccccc1 | 14% (inactive) |
| NS(=O)(=O)c1ccc(CNC2CC(=O)N(CCc3ccccc3)C2=O)cc1 (stereo not drawn) | 9% (inactive) |
| COc1cccc(OCCOc2c(Cl)cc(/C=C3/SC(=S)NC3=O)cc2OC)c1 | 23% (inactive) |
| CCCc1sc(NC(=O)c2ccc(OC)cc2)nc1-c1ccc(Br)cc1 | 42% (inactive) |
| COc1cc2ccccc2cc1C(=O)Nc1ccc(C)c(NC(=O)c2cc3ccccc3cc2OC)c1 | 28% (inactive) |
| O=C1NC(=O)N(c2ccc3c(c2)OCO3)C(=O)/C1=C/c1ccc(-c2cccc(Cl)c2)o1 | 53% (active) |
| Cc1cc([N+](=O)[O-])ccc1-c1ccc(C(=O)Nc2ccc(I)cc2Cl)o1 | 24% (inactive) |
| CCOc1ccc(C(=O)Nc2ccc(NC(=O)c3ccccc3)cc2)cc1[N+](=O)[O-] | 56% (active) |
| C=CCN1C(=O)C(Cc2ccc(F)cc2)S/C1=N\N=C\c1ccco1 (stereo not drawn) | 3% (inactive) |
| COc1ccc2oc(=O)c(C(=O)Nc3ccccc3)cc2c1 | 6% (inactive) |
| O=C(CNC(=O)c1ccccc1)OCC(=O)c1ccc(Cl)cc1 | 3% (inactive) |
| O=C(N/N=C/c1cc(Cl)cc([N+](=O)[O-])c1O)/C(=C/C=C/c1ccccc1)NC(=O)c1ccccc1 | 19% (inactive) |
| COc1ccc(/C=C/C(=O)Nc2c(C(C)C)cccc2C(C)C)cc1Br | 7% (inactive) |

| SMILES | inhibition |
| --- | --- |
| COc1cc(OC)cc(C(=O)Nc2ccc(N3CCN(C(=O)c4ccccc4)CC3)cc2)c1 | 31% (inactive) |
| CCOC(=O)c1c2c(n(C)c1C)C=C(Br)C(=O)C2=O | 4% (inactive) |
| Cc1ccccc1N1C(=O)/C(=C\c2cn(CC(=O)Nc3ccccc3)c3ccccc23)C(=O)NC1=S | 26% (inactive) |
| O=C(Nc1ccc(-c2ccc(NC(=O)c3ccccc3Cl)c(Cl)c2)cc1Cl)c1ccccc1Cl | 51% (active) |
| CCCSc1nc2ccccc2c(=O)n1CC1CCCCC1 | 1% (inactive) |
| Cc1ccc2nc(-c3ccc(C)c(NC(=S)NC(=O)c4cccc(F)c4)c3)oc2c1 | 52% (active) |
| CCOc1ccccc1OCCCCOc1c(Cl)cc(C)cc1Cl | 23% (inactive) |
| CC1=C(C#N)C(c2cccc(F)c2)C2=C(CC(c3ccccc3)CC2=O)N1 (stereo not drawn) | 11% (inactive) |
| CCOc1ccccc1N(CC(=O)N/N=C(\C)c1cccc(Br)c1)S(C)(=O)=O | 66% (active) |
| COc1ccc(Cl)cc1NC(=O)C(=O)NCc1ccc(C)cc1 | 30% (inactive) |
| COc1ccc(C(=O)NC(=S)Nc2ccc3ccccc3c2)cc1OC | 17% (inactive) |
| O=C1NC(=S)N(c2cccc(Cl)c2Cl)C(=O)/C1=C/c1ccco1 | 58% (active) |
| CCOc1ccc(OCCOCCOc2ccccc2Cl)cc1 | 8% (inactive) |
| CCOc1cc(/C=C2\SC(=S)N(c3ccc(F)cc3)C2=O)ccc1O | 18% (inactive) |
| Cc1cc(C)c2oc(-c3ccc(NC(=O)/C=C/c4cccc([N+](=O)[O-])c4)cc3)nc2c1 | 16% (inactive) |
| COc1nc(Nc2ccccc2)nc(NC(C)(C)C)n1 | 7% (inactive) |
| CCC(=O)Nc1cc(-c2nc3cc(Cl)ccc3o2)ccc1C | 0% (inactive) |
| Cc1ccc(Oc2ccc3noc4c3c2C(=O)c2ccccc2-4)cc1 | 8% (inactive) |
| Cc1ccc(N2C(=O)CC(Sc3ccccc3C(=O)O)C2=O)c([N+](=O)[O-])c1 (stereo not drawn) | 0% (inactive) |
| N=C1S/C(=C\c2cc3c(cc2[N+](=O)[O-])OCO3)C(=O)N1c1ccc(F)cc1 | 55% (active) |
| O=C(/C=C/c1ccc(-c2ccc(Cl)c(Cl)c2)o1)c1ccco1 | 2% (inactive) |
